In PubChem BioAssay AID2289 (National Center for Advancing Translational Sciences (NCATS), 2010):
The whole screen tested about 340,000 compounds, of which about 3,300 (0.97%) were called active. Roughly 9% stayed inconclusive and do not appear here. The call rests on the fitted dose curve; in most records, active means well fitted inhibition curve with a large enough effect; inconclusive means small, poorly fitted or top-dose-only effect, or effect the other way; inactive means flat fitted curve, though single readings scatter. The list shows a part of the results.

Test: qHTS Assay for Modulators of miRNAs and/or Inhibitors of miR-21; further: nearly all actives have a fitted effect of over 55% in size
Settings: HeLa miR-21-FLuc reporter, luciferase luminescence, 48 h; actives lower the signal
Description: MLSCN Grant: 1 R21 NS059478-01 Assay Provider: Qihong Huang, The Wistar Institute NCGC Assay Overview: MicroRNAs (miRNAs) are endogenously encoded small (~20-25 nucleotides), nonprotein-coding RNAs that are involved in post-transcriptional repression of target messenger RNAs (mRNAs) (Le and Hannon, 2004). Estimated to be involved in the regulation of 30% of all protein-coding mRNAs (Filipowicz et al., 2008), miRNAs play a significant role in many biological processes including cellular differentiation and tissue development (Ghildiyal and Zamore, 2009).
NCGC Assay Protocol Summary: Reagents: HeLa cells stably expressing firefly luciferase (FLuc) under the control of a CMV promoter (upstream) and a miR-21 binding sequence directly downstream of the gene. These cells endogenously express miR-21. Control compounds used were compound C3 (provided by collaborator), N6-phenyladenosine (MP Biomedicals, 0215379625), and DMSO. Assay Summary: 6uL of HeLa miR-21-FLuc cells in assay buffer (DMEM, Invitrogen #21063-029; 10% FBS, HyClone #SH30071.03) were dispensed at 2000cells/well (3.3 x 10^5 cells/mL) into Greiner solid-white TC-treated 1536-well plates using a Multidrop Combi (Thermo Fisher Scientific). Plates were incubated for one hour at 37 degree Celsius, 95% humidity, 5% CO2. These assay plates were then treated with 23nL of compound or DMSO using a Kalypsys pin tool, which allows for delivery of a 24-point titration of each compound to the assay plate, with a final compound concentration ranging from approximately 40uM to 5pM. Assay plates were then incubated for 48 hours. After incubation, plates were allowed to come to RT for one hour prior to delivery of 3uL of 3X luciferase detection reagent. After a 15 minute incubation to allow for cell lysis, luciferase activity was measured using a ViewLux CCD imager (PerkinElmer), with an average exposure time of 2-12 seconds. Keywords: NIH Roadmap, MLPCN, MLSMR, qHTS, miR-21, microRNA, firefly luciferase, FLuc.
Potency means the concentration at half of the fitted maximal effect.

Potency, active:
Cc1cc(C(=O)NNC(=S)Nc2ccccc2C)cs1 1.65 µM
O=C(Cc1cccs1)NCc1cc(Cl)cc(Cl)c1 14.7 µM
CNC(=O)c1sc(-c2ccc(Cl)cc2)nc1C 6.56 µM
S=C1c2ccccc2CN1c1ccccc1 9.27 µM
CC(C)C(=O)NC(=S)Nc1sc2c(c1C(N)=O)CCCC2 6.56 µM
CC(C)C(=O)OCC(=O)Nc1ccc(N=Nc2ccccc2)cc1 1.85 µM
Clc1cccc(OCc2nnc(-c3ccccc3Br)o2)c1 16.5 µM
Cc1ccc(C(=O)C(C)OC(=O)c2ccccc2[N+](=O)[O-])cc1 (stereo not given) 4.65 µM
CN(C)CCNC(=O)c1cc2c(s1)-c1ccccc1OC2 13.1 µM
Cc1cc(C(=O)N/N=C/c2c(C)nn(-c3ccccc3)c2C)n[nH]1 14.7 µM
Cc1ccccc1-c1nnc(SCC(=O)N(C)C2CCCCC2)o1 14.7 µM
CN(C(=O)c1cccc(COc2ccc(Cl)cc2Cl)c1)c1ccccc1 2.61 µM
O=c1oc2ccccc2cc1-c1ccccc1 16.5 µM
Cc1cc(Cl)c2oc(C(=O)N3CCN(C(=O)c4ccco4)CC3)c(C)c2c1 14.7 µM
O=C(NC1CCCCC1)c1ccc(-c2ccccc2[N+](=O)[O-])o1 1.17 µM
CCc1ccc(C(=O)NC(=S)Nc2ccc3c(c2)OCCO3)cc1 2.07 µM
CCOC(=O)c1c(C)oc2c1c(C(c1ccccc1)N1CCOCC1)c(O)c1ccccc12 (stereo not given) 3.69 µM
c1csc(-c2nn3c(C4COc5ccccc5O4)nnc3s2)c1 (stereo not given) 16.5 µM
CCC(=O)N1CCc2nc(-c3ccccc3)sc2C1 14.7 µM
N#Cc1c(N2CCOCC2)nsc1-c1ccc(C(F)(F)F)cc1 5.85 µM
O=C(CC1CCCCC1)Nc1nc2ccccc2s1 1.85 µM
Oc1c(/C=N/c2ccccn2)sc2ccccc12 2.07 µM
CCCCC(=O)Nc1sc2c(c1C(N)=O)CCC2 11.7 µM
COc1cc2c(cc1NC(=O)Cc1ccc(C)cc1)oc1ccccc12 9.27 µM
CCC1CCCCN1CCCNC(=O)c1ccc2nc(N3CCC(C)CC3)sc2c1 (stereo not given) 0.0656 µM
O=C(COc1ccccc1Cl)NC(=O)NC1CCCC1 8.26 µM
CCOC(=O)c1sc2nc3c(cc2c1N)COC(C)(C)C3 1.17 µM
O=c1oc2cc(O)ccc2cc1-c1nnc(Nc2ccccc2F)s1 0.369 µM
COc1ccc(C2Nc3ccccc3C(=O)N2c2ccc(Cl)cc2)cc1Cn1cc([N+](=O)[O-])cn1 (stereo not given) 0.736 µM
C/C(=C\C(=O)c1ccccc1)Nc1cccc(O)c1 4.65 µM
O=[N+]([O-])c1ccc(/C=N/N2CCCCC2)cc1 5.21 µM
Cc1ccc(NC(=O)CC2CCCC2)c(Br)c1 14.7 µM
Cn1c(COc2ccc(F)cc2)nc2ccccc21 2.93 µM
CC12COC3(C(=O)Nc4ccc5ccccc5c4)CC1CCC32C (stereo not given) 7.36 µM
C/C(=N/NC(=O)c1ccoc1C)C12CC3CC(CC(C3)C1)C2 8.26 µM
CN(C)CCCNc1cc(C(C)(C)C)nc2c(-c3ccccc3)cnn12 2.93 µM
Nn1c(COc2ccc(Cl)cc2)nc2ccccc2c1=O 7.36 µM
CCSc1cc(C)nc2c(-c3ccccc3)cnn12 0.656 µM
Cc1ccc(N=C2NC(=O)/C(=C\c3cccs3)S2)cc1C 10.4 µM
O=C(CSc1ccccc1)NCCc1ccccc1 14.7 µM
C=CCn1c(C)csc1=Nc1ccc(C(C)=O)cc1 10.4 µM
O=C(CSc1ncccc1-c1nc2ccccc2[nH]1)N1CCc2ccccc21 5.21 µM
Cc1cc(Cl)c2oc(C(=O)N(C)Cc3ccon3)c(C)c2c1 4.65 µM
O=C(O)c1ccccc1N/N=C/c1cc(Br)cc(Br)c1O 2.07 µM
Nc1c(C(=O)N2CCCC2)sc2nc(-c3ccccc3)ccc12 3.69 µM
Cc1ccc(NC(=O)c2c(Cl)nc3ccccn23)cc1 2.93 µM
CCn1c(C)nc2cc(C(=O)NNC(=S)Nc3ccc(F)cc3)ccc21 8.26 µM
COC(=O)c1ccc(COc2ccc(C(C)(C)C)cc2)o1 10.4 µM
c1ccc2c(c1)oc1c(N3CCOCC3)ncnc12 16.5 µM
O=C(COC(=O)C1CC1)Nc1ccc(N=Nc2ccccc2)cc1 1.85 µM
Cn1c2ccccc2c(=O)c2ccc(-c3ccc4c(c3)OCO4)cc21 1.04 µM
CCOc1cc(CNC(=O)c2ccc(NC(=O)c3nsc4ccccc34)cc2)ccc1OC 0.585 µM
O=C(O)c1cccc(N/N=C/c2ccc(-c3ccccc3)cc2)c1 0.147 µM
COc1cc(SC)ccc1C(=O)Nc1ccc2ncccc2c1 0.369 µM
O=C(c1ccc(-c2cc(Cl)ccc2Cl)o1)N1CCOCC1 18.5 µM
COc1ccc(-c2noc(-c3cc(C(C)C)[nH]n3)n2)cc1 3.29 µM
O=[N+]([O-])c1cc(/C=N/O)ccc1Oc1ccccc1Cl 16.5 µM
COc1ccc(NC(=O)c2ccc(-c3ccccc3Cl)o2)cc1 7.36 µM
COc1ccc(/C=C/C(=O)N(C)C2CCCCC2)cc1Br 9.27 µM
CC(=O)c1ccc(NC(=O)c2ccc(C)c(Br)c2)cc1 0.826 µM
Cc1nonc1C1CCCN1C(=O)c1cc(COc2ccc(F)cc2F)on1 (stereo not given) 4.14 µM
CCn1cnc2sc(C(=O)Nc3ccc4c(c3)OCO4)c(C)c2c1=O 3.16 µM
Cn1cccc1C(=O)N/N=C/c1c(Cl)cccc1Cl 2.07 µM
COc1ccc(C2=NN(c3ccc(C(=O)O)cc3)C(c3ccc(OC)c(OC)c3)C2)cc1 (stereo not given) 18.5 µM
O=C(/C=C/c1nc2ccccc2s1)N1CCCCCC1 2.07 µM
